# In paper PMC7862700, “An all-to-all approach to the identification of sequence-specific readers for epigenetic DNA modifications on cytosine”:
# Tests used:
# Assay in all cases: DAPPL (digital affinity profiling via proximity ligation, sequencing); 10 mM Tris-HCl pH 7.5, 50 mM NaCl, 1 mM DTT, 4% glycerol, room temperature, 30 min; GST-TFs on glutathione beads, 16-mer random dsDNA library, 0.1% formaldehyde crosslink after washing; high values mean tight binding
# Details in all cases: protein: recombinant; tags: N-terminal GST; dsDNA, one strand shown
# ELK4 = biological target: T1, ELK4 (Homo sapiens, UniProt P28324-2 1-405)
# T1 sequence: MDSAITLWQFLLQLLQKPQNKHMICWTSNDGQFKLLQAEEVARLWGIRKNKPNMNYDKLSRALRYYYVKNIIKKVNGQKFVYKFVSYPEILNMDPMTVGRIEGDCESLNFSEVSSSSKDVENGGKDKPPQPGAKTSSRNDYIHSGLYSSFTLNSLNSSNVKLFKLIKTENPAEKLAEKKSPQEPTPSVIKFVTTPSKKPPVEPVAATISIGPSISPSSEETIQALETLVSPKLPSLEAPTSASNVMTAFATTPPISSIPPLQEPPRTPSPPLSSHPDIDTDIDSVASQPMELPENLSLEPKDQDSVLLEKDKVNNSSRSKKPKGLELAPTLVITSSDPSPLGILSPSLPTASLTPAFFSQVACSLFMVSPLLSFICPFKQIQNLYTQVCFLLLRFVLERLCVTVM
# Procedure, shortened: (§1)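 GST fusions of human transcription factors were expressed in yeast and captured with glutathione beads. Once given DNA barcodes and pooled alongside a tag-only sample, they were incubated for 30 min at room temperature with 200 nmole of a random double-stranded 16-mer DNA library in Tris/NaCl/DTT/glycerol buffer, then washed, crosslinked (0.1% formaldehyde), proximity-ligated, PCR-amplified and sequenced on an Illumina NextSeq500. The binding signal of each hexamer is its read frequency for a factor divided by its frequency for the tag-only sample.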
# ELF3 = biological target: T2, ELF3 (Homo sapiens, UniProt P78545 1-371)
# T2 sequence: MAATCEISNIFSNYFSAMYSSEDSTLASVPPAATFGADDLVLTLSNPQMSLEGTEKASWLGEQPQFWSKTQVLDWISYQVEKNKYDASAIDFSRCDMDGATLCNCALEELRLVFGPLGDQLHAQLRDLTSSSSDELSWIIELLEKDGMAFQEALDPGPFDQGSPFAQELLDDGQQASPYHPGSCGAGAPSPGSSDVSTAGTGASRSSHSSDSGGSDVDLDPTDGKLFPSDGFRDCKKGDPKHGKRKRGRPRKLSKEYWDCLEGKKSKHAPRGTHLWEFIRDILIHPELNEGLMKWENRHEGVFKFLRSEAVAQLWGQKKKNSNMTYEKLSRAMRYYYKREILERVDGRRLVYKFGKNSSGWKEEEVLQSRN
# Procedure, shortened: as §1
# ETV1 = ETV1 (Homo sapiens, UniProt P50549 1-477)
# ETV1, sequence (P50549 whole entry): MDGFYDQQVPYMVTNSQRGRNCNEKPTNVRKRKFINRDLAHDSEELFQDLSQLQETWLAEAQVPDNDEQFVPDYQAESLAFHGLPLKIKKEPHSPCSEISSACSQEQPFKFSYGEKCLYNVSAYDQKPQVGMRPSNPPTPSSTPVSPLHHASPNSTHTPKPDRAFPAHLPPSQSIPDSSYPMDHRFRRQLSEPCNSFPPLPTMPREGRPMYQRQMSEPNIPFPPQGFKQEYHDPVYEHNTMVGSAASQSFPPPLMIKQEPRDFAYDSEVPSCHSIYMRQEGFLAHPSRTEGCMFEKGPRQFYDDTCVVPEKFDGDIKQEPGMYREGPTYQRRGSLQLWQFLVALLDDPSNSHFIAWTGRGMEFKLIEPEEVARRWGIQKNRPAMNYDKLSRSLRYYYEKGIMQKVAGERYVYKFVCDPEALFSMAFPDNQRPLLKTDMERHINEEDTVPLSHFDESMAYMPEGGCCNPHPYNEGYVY
# Procedure, shortened: as §1
# ERF = biological target: T3, ERF (Homo sapiens, UniProt P50548 1-548)
# T3 sequence: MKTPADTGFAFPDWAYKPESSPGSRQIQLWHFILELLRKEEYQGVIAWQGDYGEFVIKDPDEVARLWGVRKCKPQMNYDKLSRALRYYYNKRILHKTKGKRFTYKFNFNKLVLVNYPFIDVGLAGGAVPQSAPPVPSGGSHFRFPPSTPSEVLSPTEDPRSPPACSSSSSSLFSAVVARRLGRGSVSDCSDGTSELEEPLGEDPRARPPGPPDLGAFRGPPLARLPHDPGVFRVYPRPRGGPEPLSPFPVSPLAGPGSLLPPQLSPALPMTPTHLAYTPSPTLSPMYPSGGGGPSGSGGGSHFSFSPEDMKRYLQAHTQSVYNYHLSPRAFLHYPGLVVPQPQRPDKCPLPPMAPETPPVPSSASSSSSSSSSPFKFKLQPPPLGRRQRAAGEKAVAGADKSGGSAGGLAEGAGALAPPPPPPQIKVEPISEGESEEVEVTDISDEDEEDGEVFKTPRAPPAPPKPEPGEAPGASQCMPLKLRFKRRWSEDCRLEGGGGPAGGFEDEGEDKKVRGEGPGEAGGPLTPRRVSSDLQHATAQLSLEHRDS
# Procedure, shortened: as §1
# ETV3L = biological target: T4, ETV3L (Homo sapiens, UniProt Q6ZN32 1-361)
# T4 sequence: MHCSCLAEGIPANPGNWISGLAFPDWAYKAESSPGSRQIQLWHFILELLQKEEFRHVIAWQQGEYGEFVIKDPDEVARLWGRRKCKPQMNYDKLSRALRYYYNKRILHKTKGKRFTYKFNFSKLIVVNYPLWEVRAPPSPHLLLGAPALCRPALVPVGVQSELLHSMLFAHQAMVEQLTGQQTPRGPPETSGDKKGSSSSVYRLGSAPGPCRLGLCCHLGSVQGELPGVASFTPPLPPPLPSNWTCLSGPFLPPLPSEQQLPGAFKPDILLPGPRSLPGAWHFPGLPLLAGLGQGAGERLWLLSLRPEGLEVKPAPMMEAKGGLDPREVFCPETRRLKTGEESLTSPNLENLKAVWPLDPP
# Procedure, shortened: as §1
# ETS2 = biological target: T5, ETS2 (Homo sapiens, UniProt P15036 1-469)
# T5 sequence: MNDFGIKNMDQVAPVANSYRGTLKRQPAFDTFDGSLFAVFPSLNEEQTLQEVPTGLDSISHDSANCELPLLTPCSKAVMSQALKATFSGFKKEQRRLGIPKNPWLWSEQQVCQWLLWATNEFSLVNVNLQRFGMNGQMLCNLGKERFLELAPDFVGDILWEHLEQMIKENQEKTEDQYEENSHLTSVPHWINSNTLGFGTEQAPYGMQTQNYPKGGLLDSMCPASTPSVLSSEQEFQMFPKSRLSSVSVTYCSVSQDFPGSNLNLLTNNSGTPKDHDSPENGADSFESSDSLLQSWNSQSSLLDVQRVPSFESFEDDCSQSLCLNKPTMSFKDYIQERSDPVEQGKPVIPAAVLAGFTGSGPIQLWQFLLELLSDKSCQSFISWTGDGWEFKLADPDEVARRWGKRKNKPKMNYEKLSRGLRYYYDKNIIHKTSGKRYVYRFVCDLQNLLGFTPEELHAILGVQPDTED
# Procedure, shortened: as §1
# SPDEF = biological target: T6, SPDEF (Homo sapiens, UniProt O95238 1-335)
# T6 sequence: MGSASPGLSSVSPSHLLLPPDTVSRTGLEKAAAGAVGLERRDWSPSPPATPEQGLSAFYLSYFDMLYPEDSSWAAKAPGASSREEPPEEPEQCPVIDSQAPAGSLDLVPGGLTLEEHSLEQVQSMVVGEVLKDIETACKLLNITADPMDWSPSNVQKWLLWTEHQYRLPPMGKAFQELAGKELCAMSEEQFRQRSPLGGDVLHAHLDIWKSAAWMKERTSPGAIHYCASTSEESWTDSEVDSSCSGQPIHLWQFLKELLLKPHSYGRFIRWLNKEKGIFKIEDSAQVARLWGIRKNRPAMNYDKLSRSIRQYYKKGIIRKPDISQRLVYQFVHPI
# Procedure, shortened: as §1
# ETV7 = biological target: T7, ETV7 (Homo sapiens, UniProt Q9Y603 1-341)
# T7 sequence: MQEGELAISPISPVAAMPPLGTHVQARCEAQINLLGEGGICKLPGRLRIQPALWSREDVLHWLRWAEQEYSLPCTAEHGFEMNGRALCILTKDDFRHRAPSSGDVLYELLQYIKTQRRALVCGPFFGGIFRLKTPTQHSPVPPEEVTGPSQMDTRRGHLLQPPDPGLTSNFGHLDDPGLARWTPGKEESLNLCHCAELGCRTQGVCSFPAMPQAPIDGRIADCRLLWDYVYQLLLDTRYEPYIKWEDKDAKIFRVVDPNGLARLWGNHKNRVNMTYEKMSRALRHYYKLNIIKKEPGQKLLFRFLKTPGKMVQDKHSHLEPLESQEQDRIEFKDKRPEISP
# Procedure, shortened: as §1
# ETV3 = biological target: T8, ETV3 (Homo sapiens, UniProt P41162-2 1-143)
# T8 sequence: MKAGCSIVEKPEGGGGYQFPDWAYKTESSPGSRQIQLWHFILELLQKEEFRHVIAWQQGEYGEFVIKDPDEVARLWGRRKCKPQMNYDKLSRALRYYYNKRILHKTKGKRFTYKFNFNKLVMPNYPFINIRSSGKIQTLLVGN
# Procedure, shortened: as §1
# ETV6 = ETV6 (Homo sapiens, UniProt P41212 1-452)
# ETV6, sequence (P41212 whole entry): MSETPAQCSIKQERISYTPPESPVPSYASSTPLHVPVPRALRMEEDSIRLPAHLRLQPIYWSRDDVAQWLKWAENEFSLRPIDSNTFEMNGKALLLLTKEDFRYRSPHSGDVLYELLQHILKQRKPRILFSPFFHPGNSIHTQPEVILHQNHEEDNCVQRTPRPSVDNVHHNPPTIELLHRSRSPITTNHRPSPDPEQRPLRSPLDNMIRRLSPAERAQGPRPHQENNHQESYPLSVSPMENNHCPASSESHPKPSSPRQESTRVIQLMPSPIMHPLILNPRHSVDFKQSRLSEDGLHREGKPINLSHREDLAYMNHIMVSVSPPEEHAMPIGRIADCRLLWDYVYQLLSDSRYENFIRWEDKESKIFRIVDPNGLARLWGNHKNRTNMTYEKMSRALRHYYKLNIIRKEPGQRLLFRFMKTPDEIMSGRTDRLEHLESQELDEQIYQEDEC
# Procedure, shortened: as §1
sequence,measurement,setting,value
GGCTAC,binding signal,ELK4,"1.1 fold enrichment (6-mer frequency, TF over GST control)"
same,binding signal,ELF3,"1.18 fold enrichment (6-mer frequency, TF over GST control)"
same,binding signal,ETV1,"1.12 fold enrichment (6-mer frequency, TF over GST control)"
same,binding signal,ERF,"1.12 fold enrichment (6-mer frequency, TF over GST control)"
same,binding signal,ETV3L,"1.16 fold enrichment (6-mer frequency, TF over GST control)"
same,binding signal,ETS2,"1.2 fold enrichment (6-mer frequency, TF over GST control)"
same,binding signal,SPDEF,"1.22 fold enrichment (6-mer frequency, TF over GST control)"
same,binding signal,ETV7,"1.26 fold enrichment (6-mer frequency, TF over GST control)"
same,binding signal,ETV3,"1.07 fold enrichment (6-mer frequency, TF over GST control)"
same,binding signal,ETV6,"1.2 fold enrichment (6-mer frequency, TF over GST control)"
